# Measurements as given in PubChem BioAssay (Tox21).
# A number with no mark means an inactive call. Results filed as inconclusive are left out. A call without a number means that no potency is given here. The source made the active and inactive calls. Unless noted, calls follow the shape of the dose curve; as a rule, active = well fitted curve in the direction sought with a large enough effect in the repeat runs; inconclusive = weak or mixed curves; inactive = no such curve, though single readings can be large; an effect the other way counts as inactive or inconclusive.
# Columns and labels:
# [1] = qHTS assay for small molecules that induce genotoxicity in human embryonic kidney cells expressing luciferase-tagged ATAD5 (AID 651632); also: nearly all actives have a fitted effect of over 15% in size
# Summary of the method: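 Luminescence read-out: after 16 hr compound exposure at 37C, ATAD5-luciferase HEK293T cells received Amplite, 30 min RT, then CCD imaging. A rise in signal marks genotoxic stress.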
# [2] = qHTS assay for small molecule agonists of the p53 signaling pathway - cell viability (AID 651633; calls by dose curve; also: nearly all actives have a fitted effect of over 30% in size; also: potency is read from the fitted curve at half-maximal effect)
# Summary of the method: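 Viability counter-read: CellTiter-Glo luminescence (30 min, room temperature) in the same p53RE-bla plates. These plates had been exposed to compounds for 16 h at 37 C.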
# [3] = qHTS assay for small molecules that induce genotoxicity in human embryonic kidney cells expressing luciferase-tagged ATAD5 - cell viability (AID 651634; calls by dose curve; also: nearly all actives have a fitted effect of over 25% in size; also: potency is read from the fitted curve at half-maximal effect)
# Summary of the method: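 HEK293T ATAD5-luc cells, 2,000/well; compound 15.5 hr, 37C/5% CO2; CellTiter-Fluor 30 min, 37C; fluorescence read.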
# [4] = qHTS assay for small molecule disruptors of the mitochondrial membrane potential - cell viability (AID 720634; calls by dose curve;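 also: human HepG2 liver cancer cells; series mostly up to about 83 µM; nearly all actives have a fitted effect of over 20% in size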)
# Summary of the method: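 Luminescence from CellTiter-Glo (ATP content) gave viability in HepG2 cells, read in the same wells as the MMP dye assay after 1 hr compound exposure at 37 C.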
# [5] = qHTS assay to test for compound auto fluorescence at 590 nm (red) in HepG2 cells (AID 720674)
# Summary of the method: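 We screened compounds on adherent HepG2 cells, incubating them for an hour at 37 C in 5% CO2 before reading emission at 590 nm under 540 nm excitation; values reflect equivalence to Rose Bengal sodium fluorescence.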
# [6] = qHTS assay to test for compound auto fluorescence at 460 nm (blue) in HEK293 cells (AID 720678); also: potency is read from the fitted curve at half-maximal effect
# Summary of the method: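 Blue-channel (Ex/Em 405/460 nm) intensity measured in HEK293 cultures after overnight compound exposure at 37C; signal expressed relative to triamterene. Cells plated 2,000 per well in 10% dialyzed FBS medium and allowed 4-5 hr to attach.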
# [7] = qHTS assay to test for compound auto fluorescence at 535 nm (green) in HEK293 cells (AID 720680)
# [8] = qHTS assay to test for compound auto fluorescence at 460 nm (blue) in HEK293 cell free culture (AID 720681); also: potency is read from the fitted curve at half-maximal effect
# Summary of the method: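 Blue fluorescence (Ex 405/Em 460 nm, triamterene-equivalent) was read immediately after pin transfer of compound or DMSO into medium (DMEM, 10% FBS) without cells.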
# [9] = qHTS assay to test for compound auto fluorescence at 535 nm (green) in HEK293 cell free culture (AID 720682)
# Summary of the method: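 Cell-free medium (DMEM, 10% FBS) receives compound or DMSO by pintool. Plate read directly at Ex 485/Em 535 nm. Signal converted to fluorescein equivalency.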
# [10] = qHTS assay to test for compound auto fluorescence at 590 nm (red) in HEK293 cell free culture (AID 720683)
# Summary of the method: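 Red-channel autofluorescence of compounds in culture medium (DMEM, 10% FBS), no cells, measured at 540/590 nm. Rose Bengal sodium is the reference fluorophore for equivalence.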
# [11] = qHTS assay to test for compound auto fluorescence at 590 nm (red) in HepG2 cell free culture (AID 720684)
# Summary of the method: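 No cells present: MEM + 10% FBS only. Compound pinned in, red label read (540/590 nm). Activity = fluorescence equivalent to Rose Bengal sodium.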
# [12] = qHTS assay to test for compound auto fluorescence at 460 nm (blue) in HepG2 cell free culture (AID 720685); also: potency is read from the fitted curve at half-maximal effect
# Summary of the method: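 Cell-free plates of MEM plus 10% FBS received 23 nL compound or DMSO vehicle; blue-channel (405/460 nm) intensity scored against triamterene as reference fluorophore.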
# [13] = qHTS assay to test for compound auto fluorescence at 535 nm (green) in HepG2 cell free culture (AID 720686)
# [14] = qHTS assay to test for compound auto fluorescence at 460 nm (blue) in HepG2 cells (AID 720687); also: potency is read from the fitted curve at half-maximal effect
# Summary of the method: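 Blue-channel autofluorescence (Ex/Em 405/460 nm, triamterene-equivalent) was measured after 1 hr compound exposure at 37 C, 5% CO2. Cells were HepG2, plated overnight at 37 C in MEM plus 10% FBS.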
# [15] = target: Glucocorticoid receptor (Homo sapiens) (UniProt P04150); experiment: qHTS assay to identify small molecule agonists of the glucocorticoid receptor (GR) signaling pathway (AID 720691; active = well fitted activation curve with a large enough effect in the signal ratio in the repeat runs, not every such curve was filed as active; the % refers to the signal ratio)
# Summary of the method: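 HeLa GR-bla reporter line; cells pre-incubated 4 h, compound in DMSO 18 h at 37 C; LiveBLAzer B/G FRET substrate 2 h RT; fluorescence intensity read-out.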
# [16] = target: Glucocorticoid receptor (Homo sapiens) (UniProt P04150); experiment: qHTS assay to identify small molecule antagonists of the glucocorticoid receptor (GR) signaling pathway (AID 720692; active = well fitted inhibition curve with a large enough effect in the signal ratio in the repeat runs, not every such curve was filed as active; the % refers to the signal ratio; also: potency is read from the fitted curve at half-maximal effect)
# Summary of the method: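 Read-out: beta-lactamase FRET substrate fluorescence, 2 h at room temperature, in HeLa cells stably carrying a GRE-driven bla reporter. Compounds were co-incubated with 5 nM dexamethasone agonist (final) for 18 h at 37 C.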
# [17] = qHTS assay to test for compound auto fluorescence at 535 nm (green) in HepG2 cells (AID 720675)
# [18] = qHTS assay to test for compound auto fluorescence at 590 nm (red) in HEK293 cells (AID 720679)
# Summary of the method: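 Red-channel autofluorescence (Ex/Em 540/590 nm; Rose Bengal sodium reference) was measured after overnight 37C, 5% CO2 exposure of attached HEK293 cells, 2,000 per well in medium with 10% dialyzed FBS.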
# [19] = qHTS assay for small molecule disruptors of the mitochondrial membrane potential (AID 720635); also: potency is read from the fitted curve at half-maximal effect
# Summary of the method: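 Mitochondrial membrane potential tracked with Mito-MPS dye, red aggregates (ex 540/em 590 nm) against green monomers (ex 490/em 535 nm). Compound treatment 1 hr at 37C, dye 30 min in HepG2.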
# Tags tell the direction and shape of the fitted curve or compound fluorescence and quenching.
# Sequence of Glucocorticoid receptor (Homo sapiens) (P04150 whole entry, looked up): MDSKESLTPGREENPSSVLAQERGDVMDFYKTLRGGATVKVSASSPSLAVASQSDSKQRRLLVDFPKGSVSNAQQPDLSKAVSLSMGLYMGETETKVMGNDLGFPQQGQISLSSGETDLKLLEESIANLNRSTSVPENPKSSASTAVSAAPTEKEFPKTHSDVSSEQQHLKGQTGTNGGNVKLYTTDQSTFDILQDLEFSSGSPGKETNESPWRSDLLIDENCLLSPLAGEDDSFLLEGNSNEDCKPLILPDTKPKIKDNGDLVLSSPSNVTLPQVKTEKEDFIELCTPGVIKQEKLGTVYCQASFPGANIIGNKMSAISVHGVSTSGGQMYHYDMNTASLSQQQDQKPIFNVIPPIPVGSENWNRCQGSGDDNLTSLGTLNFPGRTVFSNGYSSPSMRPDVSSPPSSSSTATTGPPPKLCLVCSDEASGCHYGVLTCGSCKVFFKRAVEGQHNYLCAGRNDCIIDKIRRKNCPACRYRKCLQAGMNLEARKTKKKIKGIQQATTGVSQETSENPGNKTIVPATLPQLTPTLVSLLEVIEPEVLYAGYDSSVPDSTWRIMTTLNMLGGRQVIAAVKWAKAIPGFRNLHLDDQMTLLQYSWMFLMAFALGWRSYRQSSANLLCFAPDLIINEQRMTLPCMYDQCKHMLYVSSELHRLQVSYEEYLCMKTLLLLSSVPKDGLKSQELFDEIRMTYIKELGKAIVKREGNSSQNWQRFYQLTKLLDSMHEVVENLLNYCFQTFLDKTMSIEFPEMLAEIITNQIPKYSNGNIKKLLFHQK
Compound,Potency [1],Potency [2],Potency [3],outcome [4],outcome [5],Potency [6],outcome [7],Potency [8],outcome [9],outcome [10],outcome [11],Potency [12],outcome [13],Potency [14],Potency [15],Potency [16],outcome [17],outcome [18],Potency [19]
C=Cc1ccc(OC(C)=O)cc1,inactive,inactive,inactive,inactive,inactive,inactive,inactive,inactive,inactive,inactive,inactive,inactive,inactive,inactive,inactive,inactive,,,
COC(C)(C)OC,inactive,inactive,inactive,inactive,inactive,inactive,inactive,inactive,inactive,inactive,inactive,inactive,inactive,inactive,,,inactive,inactive,
CC/C=C\C/C=C\C/C=C\CCCCCCCC(=O)OCC,inactive,62.5 µM (active),inactive,inactive,inactive,inactive,inactive,inactive,inactive,inactive,inactive,inactive,inactive,inactive,inactive,50.1 µM (active),inactive,,
CO[C@@H]1[C@@H](OC)[C@H](C)[C@@](O)(CC(=O)O)O[C@H]1[C@H](C)[C@H]1O[C@@]2(CC[C@@](C)([C@H]3CC[C@@](C)([C@@H]4O[C@@H]([C@H]5O[C@](C)(O)[C@H](C)C[C@@H]5C)C[C@@H]4OC4C[C@H](OC)[C@@H](OC)[C@H](C)O4)O3)O2)C[C@H](O)[C@H]1C (stereo partly drawn),inactive,inactive,1.19 µM (active),inactive,inactive,inactive,inactive,inactive,inactive,inactive,inactive,inactive,inactive,inactive,inactive,,inactive,inactive,
O=C(c1ccccc1)c1ccc(O)cc1,inactive,inactive,inactive,inactive,inactive,inactive,,inactive,inactive,inactive,inactive,inactive,inactive,inactive,inactive,inactive,inactive,inactive,27.6 µM (active)
COc1cc(S(=O)(=O)Nc2ccccc2)c(OC)cc1N,inactive,inactive,inactive,inactive,inactive,inactive,inactive,inactive,inactive,inactive,,inactive,inactive,inactive,inactive,inactive,inactive,,
CC[C@H]1OC(=O)[C@H](C)[C@@H](O[C@H]2C[C@@](C)(OC)[C@@H](O)[C@H](C)O2)[C@H](C)[C@@H](O[C@@H]2O[C@H](C)C[C@H](N(C)C)[C@H]2O)[C@](C)(O)C[C@@H](C)/C(=N\OCOCCOC)[C@H](C)[C@@H](O)[C@]1(C)O,inactive,inactive,inactive,inactive,inactive,inactive,,inactive,inactive,inactive,inactive,inactive,inactive,inactive,inactive,inactive,inactive,inactive,inactive
CCCCCCCCCCCCCOS(=O)(=O)O,inactive,68.6 µM (active),inactive,inactive,inactive,inactive,inactive,inactive,inactive,inactive,inactive,inactive,inactive,inactive,,,inactive,inactive,
O=C(Nc1ccc(C(=O)O)c(O)c1)c1ccccc1,inactive,inactive,inactive,inactive,inactive,inactive,,inactive,inactive,inactive,,inactive,inactive,inactive,,,,inactive,inactive
COc1cc(C(C)=O)ccc1OCCCN1CCC(c2noc3cc(F)ccc23)CC1,inactive,inactive,inactive,inactive,inactive,inactive,,inactive,inactive,inactive,inactive,inactive,inactive,inactive,inactive,inactive,inactive,inactive,
CC(C)(C)C(O)/C=C/c1ccc2c(c1)OCO2 (stereo not drawn),inactive,inactive,inactive,inactive,inactive,inactive,inactive,inactive,inactive,inactive,,inactive,inactive,inactive,,,inactive,inactive,
CC(C)C1CCC(C(=O)N[C@H](Cc2ccccc2)C(=O)O)CC1 (stereo partly drawn),inactive,inactive,inactive,inactive,inactive,inactive,,inactive,inactive,inactive,,inactive,inactive,inactive,inactive,,inactive,inactive,
CCOC(=O)c1c(N)sc2c1CCN(Cc1ccccc1)C2,inactive,inactive,inactive,inactive,inactive,14.1 µM [fluorescent] (active),inactive,15.8 µM (active),inactive,inactive,inactive,15.8 µM [fluorescent] (active),inactive,17.8 µM [fluorescent] (active),inactive,,,,
O=C(O)c1cc(Cl)cc(Cl)c1O,inactive,inactive,inactive,inactive,inactive,inactive,inactive,inactive,inactive,inactive,inactive,inactive,inactive,inactive,,,inactive,inactive,
CC(CCc1ccc(O)cc1)NCCc1ccc(O)c(O)c1 (stereo not drawn),inactive,inactive,inactive,inactive,inactive,inactive,inactive,inactive,inactive,inactive,inactive,inactive,inactive,inactive,inactive,inactive,,inactive,
